Screens deposited in PubChem BioAssay by National Center for Advancing Translational Sciences (NCATS).
Many of the other results were omitted from the sample, so hits are more common in it than they were.
HT1080 IDH1KD tx – HT-1080 IDH1 knockdown cell toxicity (counter line) | Potency, µM (top dose mostly 46.1 µM), inactives show top-dose activity, negative = toxicity, actives largely listed as cytotoxic | HT-1080 IDH1 knockdown viability, ATP luminescence, 48 h | 2% of 360,000 active;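 note: potency is the fitted concentration of half-maximal effect; 0% = DMSO wells and -100% = cell-free medium wells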
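In this qHTS, HT-1080 cells depleted of IDH1 are exposed for 48 h at 37 °C to compound titrations. Toxicity is scored from CellTiter-Glo luminescence, with DMSO as full viability and medium alone as none.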
IL1B secr inh – inflammasome signaling inhibition, IL-1 beta readout; THP-1 LPS/ATP IL-1B secretion, AlphaLISA, 16 h; stronger effect = lower value; activity change, % at 57.5 µM; 4.7% of 360,000 active; in the data active = activity change below about -50%; inconclusive = mostly about -30% to -49%
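THP-1 cells pretreated 1 hr with compounds (up to 57.5 uM final), then stimulated with LPS (250 ng/mL final) plus ATP (1.25 mM final); secreted IL-1B measured by AlphaLISA after 16 hr, decreased signal indicating inhibition.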
ALOX12 inh – blocks human arachidonate 12S-lipoxygenase; purified 12hLO, xylenol orange hydroperoxide absorbance; AID 1671190; Potency, µM (top dose mostly 108 µM), without a hit: at the highest dose activity change, negative = inhibition, hits mostly inhibitors; P18054; 1.1% of 580,000 active; note: potency is the fitted concentration of half-maximal effect
Target sequence (P18054 whole entry, looked up): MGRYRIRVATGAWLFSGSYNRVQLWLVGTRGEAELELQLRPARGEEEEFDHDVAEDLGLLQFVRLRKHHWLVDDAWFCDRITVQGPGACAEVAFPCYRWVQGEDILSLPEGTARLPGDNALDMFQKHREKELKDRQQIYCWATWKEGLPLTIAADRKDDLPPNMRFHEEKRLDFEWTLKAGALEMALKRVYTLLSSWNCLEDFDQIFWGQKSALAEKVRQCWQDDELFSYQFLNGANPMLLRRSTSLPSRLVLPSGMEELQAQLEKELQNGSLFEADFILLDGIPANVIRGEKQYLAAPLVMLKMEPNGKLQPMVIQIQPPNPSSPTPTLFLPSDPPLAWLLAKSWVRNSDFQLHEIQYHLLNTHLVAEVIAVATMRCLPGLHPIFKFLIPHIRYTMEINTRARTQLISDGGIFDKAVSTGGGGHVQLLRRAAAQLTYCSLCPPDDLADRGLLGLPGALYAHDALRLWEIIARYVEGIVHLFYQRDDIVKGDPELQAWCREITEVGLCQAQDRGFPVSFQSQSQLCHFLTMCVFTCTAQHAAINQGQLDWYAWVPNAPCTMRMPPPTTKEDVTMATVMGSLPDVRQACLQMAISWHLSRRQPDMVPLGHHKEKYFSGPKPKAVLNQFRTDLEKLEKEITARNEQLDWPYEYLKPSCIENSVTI
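Purified human 12hLO (150 nM final) in 25 mM Hepes, 0.01% Triton X-100, pH 7.0 was preincubated 15 min at room temperature with compound. Then 40 uM arachidonic acid was added, 30 min. Hydroperoxide was read by Fe-XO absorbance ratio 573/405 nm.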
HT1080NT lethal – kills 2HG-producing HT-1080-NT fibrosarcoma cells; HT-1080-NT fibrosarcoma viability, CellTiter-Glo ATP luminescence, 48 h; Potency, µM (doses to about 46.1 µM), without a hit: at the top dose activity, negative = less viability, usual class: cytotoxic; 1.6% of 360,000 active;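 note: NT is the 2HG producing partner of a matched IDH1 knockdown line; potency is the fitted concentration of half-maximal effect; 0% = DMSO-treated cells and -100% = media-only wells without cells; nearly all actives have a fitted effect of over 55% in size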
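Fibrosarcoma NT cells, 750 per well in 5% FBS RPMI, were exposed to compound for 48 hours. Viability: CellTiter-Glo luminescence.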
TDP1 cell CPT – growth inhibition of DT40 Tdp1-/-;hTDP1 cells with camptothecin (screen for TDP1 inhibitors) | Potency, µM (series often up to 46.2 µM), for inactives: at the highest dose activity change, negative = growth inhibition, usual class: inhibitors | 12% of 420,000 active | chicken DT40 Tdp1-/-;hTDP1 cells + 20 nM CPT, ATP luminescence, 48 h | AID 686979; note: potency is the fitted concentration of half-maximal effect; nearly all actives have a fitted effect of over 55% in size
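Cell growth measured by CellTiter-Glo luminescence after a minimum 48 h, 37 C compound exposure with 20 nM CPT in Tdp1-knockout DT40 cells stably expressing hTDP1, seeded 400/well; qHTS titration format.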
TDP1 cell noCPT – qHTS for Inhibitors of human tyrosyl-DNA phosphodiesterase 1 (TDP1): qHTS in cells in absence of CPT; DT40 Tdp1-/- hTDP1 cells, no CPT, ATP luminescence, 48 h; Potency, µM (titrated, usually from 46.2 µM), without a hit: at the top dose activity change, negative = growth inhibition, most hits filed as inhibitors; 15% of 420,000 active; AID 686978, 2013; note: potency is the fitted concentration of half-maximal effect; nearly all actives have a fitted effect of over 55% in size
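Cells were dispensed at 400 per well, compounds added by pin tool, plates incubated ≥48 hr at 37 °C, then CellTiter-Glo added for 30 min at room temperature before luminescence reading. Line: DT40 Tdp1-/- complemented with hTDP1; camptothecin omitted.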
* hit, by the source's call; u = inconclusive; x = no result given; ! = repeats disagree; [ ] = remark or other dose. Unless noted, calls come from the whole dose curve; as a rule, active = well fitted curve in the direction sought with a large enough effect; inconclusive = small, poorly fitted or top-dose-only effect, or another doubt; inactive = no such curve, though single readings can be large; an effect the other way counts as inactive or inconclusive. Unless noted, % is set by controls: 0 for no effect and ±100 for the full control effect.

SMILES	HT1080 IDH1KD tx	IL1B secr inh	ALOX12 inh	HT1080NT lethal	TDP1 cell CPT	TDP1 cell noCPT
CCCCN1C[C@H](Cc2ccccc2)[C@@H](CC(=O)NCc2ccc(OC)cc2)C1=O	-4%	13	-3%	-8%	18µM*	22µM*!
COc1ccc2cc3cc(C(=O)NC4CC4)sc3nc2c1	-21%	0	-19%	-20%	23µM*	18µM*
O=C1NCCCCCN(Cc2cccc(F)c2)[C@@H]2C[C@@H](C(=O)N3CCc4ccccc4C3)C[C@H]12	x	x	6%	x	x	x
CCn1c(=O)n(CC)c2cc(N3CCCCC3)c(NC(=O)Nc3ccccc3C(F)(F)F)cc21	x	x	10%	x	12µM*	10µM*
C#CCN1C=CC(=O)[C@@H](OC(=O)Nc2ccc(C)cc2)[C@H]1c1ccccc1Br	0%	20	-9%	-2%	u	u
COc1ccc(C(=O)N/N=C/c2ccc3cccc(O)c3n2)cc1	u	-27	-9%	u	u	5.2µM*
CCOc1ccccc1C1CC(=O)Nc2cc3c(cc21)OCCO3 (stereo not given)	4.1µM*	7	-14%	u	1µM*	0.52µM*
COc1cccc(CC(NC(C)=O)C(=O)NC2CCN(C(=O)c3ccc(Cl)cc3)CC2)c1 (stereo not given)	11%	-5	-16%	25%	-22%	5.8µM*
COc1ccc(CCNC(=O)Cc2c(C)c3c(cc(C)c4c(C)c(C)oc43)oc2=O)cc1OC	x	x	-38%	x	-8%	-10%
O=C(CO/N=C/c1ccc(OC(F)F)cc1)NC1CCCC1	1%	-14	-10%	0%	-21%	-27%
O=C1c2cccc(OCc3ccc(F)cc3)c2CCN1Cc1ccccc1	-18%	-57*	0%	-22%	u	u
CCCN(CCC)CCCNC(=O)C1CCN(S(=O)(=O)c2cccc3nsnc23)CC1	2%	1	-4%	8%	8%	6%
N#Cc1c(C(F)(F)F)cc(=O)n2c1[nH]c1ccccc12	26µM*	-74*	2%	4.6µM*	13µM*	15µM*
COc1ccc(-c2noc(Cn3cnc4c(nnn4-c4ccc(F)cc4)c3=O)n2)c(OC)c1	x	x	-32%	x	x	x
Cc1nn(C)cc1C(=O)/C=C/c1ccc([N+](=O)[O-])cc1	u	-99*	4%	23µM*	u	18µM*
COc1cccc(-c2csc(-c3nc(-c4ccc(C)cc4C)cs3)n2)c1	x	x	-25%	x	x	x
Cc1ccc(Sc2ncnc3onc(C)c23)cc1	-25%	-16	0%	-9%	u	21µM*
COc1ccc(OC)c(-c2cc(C(=O)Nc3c(C)nn(Cc4ccccc4)c3C)no2)c1	u	u	2%	-27%	18µM*	23µM*
Cc1cccc(NS(=O)(=O)c2c(C)noc2C)c1	2%	-3	6%	11%	8%	2%
O=CC1=C(c2ccccc2)Oc2ccccc2O1	16µM*	-102*	-13%	u	u	u
CCOc1ccccc1-c1cc(-c2n[nH]c(=S)n2CC)c2ccccc2n1	1%	9	-29%	-6%	u	18µM*
Cc1n[nH]c(C)c1Cc1sc2c(c1C(=O)N1C[C@H](O)CO1)c(=O)n(C)c(=O)n2CC(C)C	x	x	-17%[57.4 µM]	x	x	x
Cc1ccc(CS(=O)(=O)c2ccc(C(=O)N3CCCCC3)cc2[N+](=O)[O-])cc1	-9%	-12	97%	-1%	u	u
CCc1ccc(CNC(=O)c2cnc(N3CCCCC3)c3ccccc23)cc1	x	x	0%	x	23µM*	26µM*
CC(=O)Oc1ccc2c(=O)c(-c3ccc4c(c3)OCCO4)c(C)oc2c1C	x	x	-11%	x	x	x
SMILES	HT1080 IDH1KD tx	IL1B secr inh	ALOX12 inh	HT1080NT lethal	TDP1 cell CPT	TDP1 cell noCPT
Cc1ccsc1/C=N/NC(=O)c1ccc2ccccc2c1	u	-9	0%	u	15µM*	18µM*
COc1cc(Nc2ccn3nc(-c4ccc(F)cc4)cc3n2)cc(OC)c1OC	0%	-68*	15%	-16%	u	u
CN(C)/C=N/C(=S)Nc1ccc(Cl)cc1	-2%	-13	-27%	1%	-12%	u
Cc1ccc2nc(-c3ccccn3)cc(C(=O)N3CCN(c4ncccn4)CC3)c2c1	-14%[9.24 µM]	1	153%	-6%	21µM*	13µM*
CC(CNC(=O)CN1C(=O)NC2(CCOc3ccccc32)C1=O)c1ccccc1 (stereo not given)	9%	-2	22%	0%[9.24 µM]	15µM*	u
CC(=O)Nc1ccc(N=Cc2c(O)c3ccccc3oc2=O)cc1	-5%	-5	-10%	0%	21µM*	-11%
CCCCNc1ccc2c3c(cccc13)C(=O)N(CCCC)C2=O	u	-22	0%	u	26µM*	21µM*
COc1ccc(CN(C2CC2)S(=O)(=O)c2ccccc2Br)cc1	-9%	61	1%	-5%	u	u
CCOc1ccc(CCNC(=O)CCc2cn(Cc3ccc(F)cc3)c3ccccc23)cc1	x	x	-18%	x	u	21µM*
O=C(Nc1cccc(Cl)c1)c1nc[nH]c1C(=O)NCCN(CCNC(=O)c1[nH]cnc1C(=O)Nc1cccc(Cl)c1)CCNC(=O)c1[nH]cnc1C(=O)Nc1cccc(Cl)c1	14%	4	-11%	u	u	u
COc1ccc(C(C)n2c(C)c3c(C)nnc(C)c3c2C)cc1 (stereo not given)	-11%	-5	37%	1%	15µM*	23µM*
NC(=O)CC(NC(=O)Cc1cccc2ccccc12)c1ccc(N2CCCCCC2)c([N+](=O)[O-])c1 (stereo not given)	-14%	-15	-21%	-26%	-24%	-12%
O=C(c1ccc2[nH]ccc2c1)N1CCCC(Cc2noc(-c3ccccn3)n2)C1 (stereo not given)	x	x	24%	x	x	x
COC(=O)c1ccc(CSc2nc3ccccc3[nH]2)o1	5%	6	-19%	6%	-24%	-8%
C[C@H](CO)N1C[C@H](C)[C@@H](CN(C)C(=O)Nc2ccc(C(F)(F)F)cc2)Oc2c(NC(=O)C3CCCCC3)cccc2C1=O	-6%	-58*	7%	-2%	u	u
CCCCNC(=S)Nc1cccc(C)c1	x	x	-29%	x	x	x
O=C(CCSc1ccccc1)Nc1nnc(C2CC(=O)N(c3ccc(Cl)cc3)C2)s1 (stereo not given)	x	x	3%	x	x	x
CC(C)Cn1nc(C(=O)N2CCCC2c2nc3ccccc3s2)c2ccccc2c1=O (stereo not given)	x	x	2%	x	x	x
